Experimental data from PubChem BioAssay.
The source made the active and inactive calls. Unless noted, the rule behind the calls is not given here.

Tests used:
[1] = tested on: XIP peptide (Xip251-270) binding; assay: small-molecule binders of XIP peptide, primary screen, biochemical, small-molecule microarray, fluorescence 635/667 nm, 0.1 µg/mL protein (AID 1182); conditions: fluorescent protein binding, 635 nm, higher = more signal, called active from +8 up or from −8 down
XIP peptide (Xip251-270) = assay: small-molecule binders of XIP peptide, primary screen, biochemical, small-molecule microarray, fluorescence 635/667 nm, 0.5 µg/mL protein (AID 1183); conditions: small-molecule microarray binding, fluorescence 635 nm; higher = more signal
[2] = Plasmodium falciparum growth inhibition, primary screen, strain 3D7, DAPI fluorescence, 100 nL (AID 1184);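 note: parasites grown inside human red blood cells in medium with human serum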; conditions: P. falciparum 3D7 growth, 3 d, higher = more signal
[3] = target: Homeobox protein Hox-A13 (Mus musculus) (UniProt Q62424); assay: inhibitors of HoxA13-DNA binding, primary screen, biochemical, fluorescence polarization, labeled oligonucleotide (AID 1185); conditions: 15 min, higher = more signal, called active from +8 up or from −8 down
[4] = inhibitors of hydroxyurea-induced Chk1 phosphorylation, primary screen, imaging, HeLa, phospho-Chk1 antibody, percent positive cells (AID 1186); conditions: hydroxyurea-induced phospho-Chk1 immunofluorescence imaging, higher = more signal
[5] = inhibitors of hydroxyurea-induced Chk1 phosphorylation, primary screen, imaging, HeLa, phospho-Chk1 nuclear intensity (AID 1187); conditions: hydroxyurea-induced phospho-Chk1 immunofluorescence imaging, higher = more signal

Sequence of Homeobox protein Hox-A13 (Mus musculus) (Q62424 whole entry, looked up): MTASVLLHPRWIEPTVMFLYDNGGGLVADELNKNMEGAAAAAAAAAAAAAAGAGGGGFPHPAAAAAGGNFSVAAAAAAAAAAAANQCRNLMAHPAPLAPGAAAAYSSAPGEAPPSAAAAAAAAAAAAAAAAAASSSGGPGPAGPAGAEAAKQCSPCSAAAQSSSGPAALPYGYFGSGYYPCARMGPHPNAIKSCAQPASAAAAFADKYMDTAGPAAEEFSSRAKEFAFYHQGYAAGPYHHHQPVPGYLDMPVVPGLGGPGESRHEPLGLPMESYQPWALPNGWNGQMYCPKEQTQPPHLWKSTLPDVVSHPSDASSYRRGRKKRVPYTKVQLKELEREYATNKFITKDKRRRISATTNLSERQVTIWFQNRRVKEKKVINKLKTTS

Which composite z-score [1] does the source give for `CC(C)C(CO)N1C(=O)[C@@H]2[C@H]3C(=O)OCC=C[C@H]3OC23C=CCN(c2ccc4ccccc4c2)C(=O)[C@@H]13` (some centres not stated) here?
The composite z-score was 0.0164 (inactive).

What about the composite z-score (XIP peptide (Xip251-270)) of the same molecule?
Its composite z-score is -0.525.

What about the z-score [2] of the same molecule?
The z-score was -0.279.

And the z-score [3]?
The z-score was -3.29 (inactive).

And the z-score [4]?
Its z-score is 0.207 (inactive).

What about the z-score [5] of the same molecule?
Its z-score is 0.426 (inactive).

For `O=C1c2ccccc2[C@@]2(Cc3ccccc3N(Cc3ccccc3)C2=O)[C@H](c2ccc(CO)cc2)N1Cc1ccccc1C(F)(F)F`, which composite z-score [1] is on record?
Its composite z-score is 3.2 (inactive).

And the composite z-score (XIP peptide (Xip251-270))?
The composite z-score was 0.878.

And the z-score [2]?
Its z-score is -0.275.

And the z-score [3]?
The z-score was -2.79 (inactive).

What about the z-score [4] of the same molecule?
The z-score was -0.21 (inactive).

And the z-score [5]?
Its z-score is -0.154 (inactive).

Which results are given for `O=C1OCCC/C=C\[C@H]2OC34C=CCN(Cn5nnc6ccccc65)C(=O)[C@H]3N(CCCO)C(=O)[C@@H]4C12` (some centres not stated)?
composite z-score [1]: -0.021 (inactive); composite z-score (XIP peptide (Xip251-270)): 0.652; z-score [2]: -0.0008; z-score [3]: -4.13 (inactive); z-score [4]: 0.472 (inactive); z-score [5]: -0.103 (inactive)

What does the source list for `O=C1O[C@@H](c2ccccc2)[C@@H](c2ccccc2)N2[C@@H](c3ccc(O)cc3)[C@]3(C(=O)Nc4ccccc43)[C@@H](C(=O)NC[C@H](O)c3ccccc3)[C@H]12`?
composite z-score [1]: 0.737 (inactive); composite z-score (XIP peptide (Xip251-270)): 0.232; z-score [2]: 1.15; z-score [3]: -5.08 (inactive); z-score [4]: -0.0877 (inactive); z-score [5]: -0.173 (inactive)

For `Cc1ccc(N2C(=O)c3ccccc3[C@@H](C(=O)NCC(C)C)[C@@H]2c2ccc(CO)cc2)nc1`, which composite z-score [1] is on record?
The composite z-score was 0.184 (inactive).

And the composite z-score (XIP peptide (Xip251-270))?
Its composite z-score is 0.934.

And the z-score [2]?
The z-score was 0.524.

And the z-score [3]?
The z-score was -0.985 (inactive).

And the z-score [4]?
The z-score was -0.275 (inactive).

And the z-score [5]?
The z-score was -0.387 (inactive).

What does the source list for `CC(c1ccccc1)C(O)C1C=CC2C(=O)N(Cc3ccccc3)C(=O)C2N1n1cnnc1` (configuration not stated)?
composite z-score [1]: -0.429 (inactive); composite z-score (XIP peptide (Xip251-270)): 0.908; z-score [2]: -0.864; z-score [3]: -1.93 (inactive); z-score [4]: 0.106 (inactive); z-score [5]: -0.634 (inactive)

For `O=C1C[C@@](C(=O)O)(c2ccc([N+](=O)[O-])cc2)[C@@H](c2ccc(CO)cc2I)N1C1CCCCC1`, which composite z-score [1] is on record?
The composite z-score was -0.183 (inactive).

What about the composite z-score (XIP peptide (Xip251-270)) of the same molecule?
Its composite z-score is 0.553.

And the z-score [2]?
Its z-score is -2.01.

And the z-score [3]?
The z-score was -6.2 (inactive).

And the z-score [4]?
Its z-score is -0.195 (inactive).

And the z-score [5]?
Its z-score is 0.201 (inactive).

Which composite z-score [1] does the source give for `COc1ccc([Si](C)(C)[C@@H]2[C@@H](CCO)O[C@]3(C(=O)N(Cc4ccccc4)c4ccc(N(C=O)c5ccccc5)cc43)[C@H]2C)cc1` here?
Its composite z-score is 0.581 (inactive).

What about the composite z-score (XIP peptide (Xip251-270)) of the same molecule?
The composite z-score was 0.573.

And the z-score [2]?
The z-score was -2.79.

And the z-score [3]?
Its z-score is -0.204 (inactive).

And the z-score [4]?
Its z-score is -1.32 (inactive).

And the z-score [5]?
The z-score was -0.697 (inactive).

Which composite z-score [1] does the source give for `Oc1ccc2cc[n+](Cc3cccc(OC(F)(F)F)c3)cc2c1` here?
Its composite z-score is 0.143 (inactive).

And the composite z-score (XIP peptide (Xip251-270))?
Its composite z-score is 0.558.

And the z-score [2]?
Its z-score is 0.233.

What about the z-score [3] of the same molecule?
Its z-score is -3.08 (inactive).

What about the z-score [4] of the same molecule?
Its z-score is -0.208 (inactive).

And the z-score [5]?
The z-score was -0.16 (inactive).

What does the source list for `NC(=O)NCC#Cc1ccc2c(c1)[C@]1(C(=O)N2)[C@H](c2ccccc2OCCO)N2[C@H](c3ccccc3)[C@H](c3ccccc3)OC(=O)[C@H]2[C@@H]1C(=O)N1CCCCCCC1`?
composite z-score [1]: 0.909 (inactive); composite z-score (XIP peptide (Xip251-270)): 0.633; z-score [2]: -2.04; z-score [3]: 3.45 (inactive); z-score [4]: 0.264 (inactive); z-score [5]: 0.69 (inactive)

With `COC(=O)[C@@]1(Cc2ccc(OC)cc2)[C@H]2c3cc(C(=O)N(C)C)n(CCSCCO)c3C[C@H]2CN1C(=O)c1ccccc1` as the molecule, how does the composite z-score [1] read?
The composite z-score was 0.149 (inactive).

What about the composite z-score (XIP peptide (Xip251-270)) of the same molecule?
The composite z-score was 0.504.

What about the z-score [2] of the same molecule?
Its z-score is -1.48.

What about the z-score [3] of the same molecule?
Its z-score is -5.09 (inactive).

What about the z-score [4] of the same molecule?
Its z-score is -0.02 (inactive).

What about the z-score [5] of the same molecule?
Its z-score is 0.101 (inactive).

Which composite z-score [1] does the source give for `COc1ccc([Si](C)(C)[C@H]2[C@H](CCO)O[C@@]3(C(=O)N(Cc4cccc(N5C(=O)c6cccc7cccc5c67)c4)c4ccccc43)[C@@H]2C)cc1` here?
The composite z-score was 0.834 (inactive).

And the composite z-score (XIP peptide (Xip251-270))?
The composite z-score was 0.512.

What about the z-score [2] of the same molecule?
The z-score was -2.82.

What about the z-score [3] of the same molecule?
The z-score was -1.61 (inactive).

And the z-score [4]?
Its z-score is -0.283 (inactive).

What about the z-score [5] of the same molecule?
Its z-score is -0.304 (inactive).

Which results are given for `O=C(CS)NCCCCCCNC(=O)[C@H]1C[C@H]2C(=O)N3CCC[C@H]3C(=O)N2[C@H]1c1ccc(O)cc1`?
composite z-score [1]: 0.573 (inactive); composite z-score (XIP peptide (Xip251-270)): 0.646; z-score [2]: -0.38; z-score [3]: -2.8 (inactive); z-score [4]: -0.508 (inactive); z-score [5]: -0.19 (inactive)

Which composite z-score [1] does the source give for `COC(=O)[C@@]1(Cc2ccc(F)cc2)[C@H]2c3cc(C(=O)N(C)C)n(CCc4c[nH]c5ccc(OC)cc45)c3C[C@H]2CN1C(=O)c1ccccc1` here?
The composite z-score was 0.661 (inactive).

And the composite z-score (XIP peptide (Xip251-270))?
Its composite z-score is -0.21.

And the z-score [2]?
The z-score was -1.52.

And the z-score [3]?
The z-score was -0.694 (inactive).

What about the z-score [4] of the same molecule?
Its z-score is 0.737 (inactive).

And the z-score [5]?
Its z-score is 0.0892 (inactive).

Which composite z-score [1] does the source give for `C=CCC(OC(C)=O)[C@@H]1[C@@H](N(Cc2ccc(-c3cccc(C(F)(F)F)c3)o2)C(=O)Cc2ccc(OC)cc2)c2cc(OCCCO)ccc2N1C(=O)Cc1ccc(OC)cc1` (some centres not stated) here?
The composite z-score was -0.343 (inactive).

And the composite z-score (XIP peptide (Xip251-270))?
The composite z-score was 0.278.

And the z-score [2]?
Its z-score is -2.23.

What about the z-score [3] of the same molecule?
Its z-score is -3.42 (inactive).

What about the z-score [4] of the same molecule?
Its z-score is -0.186 (inactive).

And the z-score [5]?
The z-score was -0.0407 (inactive).

What does the source list for `[N-]=[N+]=NCc1ccccc1[C@H]1OC(c2ccc(OCCCO)cc2)=N[C@@]1(Cc1ccccc1)C(=O)O`?
composite z-score [1]: 0.419 (inactive); composite z-score (XIP peptide (Xip251-270)): 0.652; z-score [2]: 0.45; z-score [3]: -5.05 (inactive); z-score [4]: -0.594 (inactive); z-score [5]: -1.1 (inactive)

With `COCCOC(=O)N1C(=O)[C@@]2(c3cc(C#CCCO)ccc31)[C@H](c1ccc(O)cc1)N1[C@H](c3ccccc3)[C@H](c3ccccc3)OC(=O)[C@H]1[C@@H]2C(=O)N1CCCCCCC1` as the molecule, how does the composite z-score [1] read?
The composite z-score was 0.449 (inactive).

What about the composite z-score (XIP peptide (Xip251-270)) of the same molecule?
Its composite z-score is 0.723.

And the z-score [2]?
The z-score was -0.0358.

And the z-score [3]?
The z-score was -1.14 (inactive).

And the z-score [4]?
Its z-score is -0.0035 (inactive).

What about the z-score [5] of the same molecule?
The z-score was -0.334 (inactive).
